Bioassay records as filed in PubChem.
Compounds with a hit are over-represented: about 8.7% of the library has one in this group of screens.
Vaccinia mCherry: qHTS for Stage-Specific Inhibitors of Vaccinia Orthopoxvirus: mCherry Reporter Primary qHTS | Vaccinia virus mCherry reporter infection, fluorescence | Potency, µM (highest dose often 36.5 µM), without a hit: top-dose activity change, negative = inhibition, actives largely listed as inhibitors | 310,000 tested, 0.63% active; calls by dose curve; tested in A549 cells; note: nearly all actives have a fitted effect of over 35% in size
Pf growth 96h: Primary qHTS for delayed death inhibitors of the malarial parasite plastid, 96 hour incubation. Potency, µM (series often up to 28.7 µM), for the others: at the highest dose activity change, negative = inhibition, hits mostly inhibitors. AID 504834, 2011. 320,000 tested, 6.9% active. P. falciparum luciferase reporter growth, 96 h
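Two-generation exposure (96 h) targets delayed-death phenotype. Reporter parasites carrying integrated firefly luciferase, in red cells at 2% hematocrit and 0.05% parasitemia final, kept at 37 C, 5% CO2; luminescence loss indicates inhibition.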
Pf growth 48h: Primary qHTS for delayed death inhibitors of the malarial parasite plastid, 48 hour incubation; Potency, µM (doses to about 28.7 µM), inactives show at the highest dose activity change, negative = inhibition, usual class: inhibitors; P. falciparum luciferase growth in erythrocytes, 48 h; AID 504832, 2011; 310,000 tested, 5.9% active
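Cell-based growth assay: transgenic P. falciparum expressing firefly luciferase, cultured in red cells within RPMI 1640 containing 0.5% w/v Albumax, 24 mM bicarbonate and gentamycin. A drop in luciferase activity indicates inhibition.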
VACV Venus inh: qHTS for Stage-Specific Inhibitors of Vaccinia Orthopoxvirus: Venus Reporter Primary qHTS | Vaccinia virus Venus reporter expression, fluorescence | Potency, µM (highest dose often 36.5 µM), without a hit: at the highest dose activity change, negative = inhibition, hits mostly inhibitors | 330,000 tested, 0.46% active | AID 720580, 2013; calls by dose curve; tested in A549 cells; note: nearly all actives have a fitted effect of over 30% in size
AMA1 RON2 block: qHTS for Inhibitors of AMA1-RON; Towards Development of Antimalarial Drug Lead: Primary Screen. AlphaScreen AMA1-biotinylated RON2 peptide binding. AID 720542, 2013. Plasmodium falciparum AMA1 (3D7) - RON2 peptide interaction. 360,000 tested, 0.2% active. Potency, µM (titrated, usually from 58.2 µM), inactives show at the highest dose activity change, negative = inhibition, hits mostly inhibitors;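 note: 0% = vehicle wells and -100% = peptide control; nearly all actives have a fitted effect of over 45% in size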
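AMA1 (3D7) with his tag at 25 nM final met compounds first, then biotinylated RON2 peptide at 25 nM; detection used donor plus acceptor beads, 10 µg/mL apiece, read by AlphaScreen after 30 min at room temperature.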
Active calls of the source: *; i = inactive; ? = inconclusive; / = not tested or not shown; [ ] = dose if it differs, or a comment. Unless noted, calls come from the whole dose curve; as a rule, active = well fitted curve in the direction sought with a large enough effect; inconclusive = small, poorly fitted or top-dose-only effect, or another doubt; inactive = no such curve, though single readings can be large; an effect the other way counts as inactive or inconclusive. Unless noted, % is set by controls: 0 for no effect and ±100 for the full control effect; potency is the fitted concentration of half-maximal effect.

SMILES | Vaccinia mCherry | Pf growth 96h | Pf growth 48h | VACV Venus inh | AMA1 RON2 block
O=C(COc1cccc2cccnc12)N/N=C/c1ccccc1O | 2.51µM* | ? | ? | -26.9% | 38.8%
Cn1c(=O)[nH]c(=O)c2c1nc(CN1CCN(c3ccc(F)cc3)CC1)n2CCc1ccccc1 | i | 10.4µM* | ? | -14.5% | 5.0%
O=C(Cc1cccs1)NNC(=O)C12CC3CC(CC(C3)C1)C2 | / | -1.8% | 10.4µM* | / | 6.4%
Oc1ccccc1N=Cc1c(O)ccc2oc3c(c12)CCCC3 | / | ? | ? | / | 72.3%
COc1ccc(-c2nn(-c3ccccc3)cc2C(=O)Nc2ccc(C(=O)O)cc2)cc1 | -3.3% | ? | -15.2% | -17.9% | 5.3%
CCN(CC)c1ccc(N)cc1S(=O)(=O)Nc1ccccc1OC | -8.1% | 11.2% | -5.5% | -10.9% | 1.8%
Cc1cccc(-n2c(=O)c3c(c4cc(C)ccc4n3C)n(CC(=O)Nc3ccc(C)cc3C)c2=O)c1 | -5.8% | / | / | -2.2% | /
O=C(CCCC(=O)Nc1cccc(Br)c1)N/N=C/c1cc([N+](=O)[O-])ccc1O | ? | 33.6% | 10.4µM* | -23.1% | 79.2%
CCC1(O)C(=O)OCc2c1cc1n(c2=O)Cc2cc3cc(O)ccc3nc2-1 (centres undefined) | ? | / | / | ? | -1.5%
CCOC(=O)Cn1c(C)[n+](CC(=O)c2ccccc2)c2ccccc21 | -16.8% | 5.22µM* | ? | -9.8% | -10.2%
CCCCc1cc(=O)oc2cc(C)cc(OCC(=O)NCc3ccccn3)c12 | / | 2.62µM* | 2.94µM* | / | 91.7%
CCOC(=O)c1cc2c(=O)n3ccccc3nc2n(C)c1=NC(=O)c1c(-c2c(F)cccc2Cl)noc1C | -10.1% | / | / | -8.9% | 18.7%
CCOC(=O)c1c(C)[nH]c(N=Nc2ccc(C)cc2)c1C | -13.4% | / | 55.3% | -18.7% | -25.3%
O=C(Cc1cccs1)NC1CCCC1 | -12.1% | 16.2% | 35.5% | -12.2% | 3.5%
CCOC(=O)C1CCN(Cc2ccccn2)CC1 | / | 10.4µM* | 8.6% | / | /
COc1ccccc1N1CCN(C(=O)c2ccc(C(C)(C)C)cc2)CC1 | 11.2µM* | / | ? | 10µM* | -8.4%
COc1ccc(N2CCN(C(=O)CS(=O)(=O)c3cccc4nsnc34)CC2)cc1 | -11.1% | / | / | -12.0% | /
O=C(CCCn1c(=S)[nH]c2cc3c(cc2c1=O)OCO3)NCc1cccc(Cl)c1 | / | 9.28µM* | -29.4% | / | 113.5%
OCC1OC(n2cnc3c(=S)nc[nH]c32)C(O)C1O (centres undefined) | ? | 9.53µM* | ? | -28.0% | /
COc1ccc(-c2nn(-c3cccc([N+](=O)[O-])c3)c3c2cnc2cc4c(cc23)OCO4)cc1 | -4.7% | / | / | 8.7% | /
O=c1oc2cc(O)ccc2cc1-c1nc2c(s1)CCc1ccccc1-2 | -6.2% | 9.28µM* | -8.3% | 15.5% | 17.6%[11.6 µM]
COc1ccc(N/N=C(\C#N)C(N)=O)cc1 | -6.5% | 47.0% | 19.7% | 4.3% | -8.1%
O=C(NC1CCN(Cc2ccccc2)CC1)c1cn(-c2ccccc2)nc1-c1cccnc1 | ? | 2.33µM* | 3.7µM* | ? | 6.0%
Oc1c(Cl)cc(CN2CCOCC2)c2cccnc12 | / | 5.86µM* | 4.65µM* | / | -78.0%
Cc1ccccc1-n1nnnc1SCc1csc(-c2ccccc2)n1 | / | 9.28µM* | / | / | 4.6%
SMILES | Vaccinia mCherry | Pf growth 96h | Pf growth 48h | VACV Venus inh | AMA1 RON2 block
CC(NC(=O)c1ccco1)c1nnc2n1CCN(Cc1ccc(N3CCCC3)cc1)CC2 (centres undefined) | -3.1% | / | / | 1.4% | /
Cc1ccc(OCCn2cc(C(=S)N3CCCC3)c3ccccc32)cc1C | 3.98µM* | ? | ? | -25.5% | 24.0%
CN(Cc1cc2ccccc2[nH]c1=O)S(=O)(=O)c1ccccc1 | -20.9% | 0.3% | -3.8% | -20.5% | 10.6%
CCOC(=O)CSc1nc2sc3c(c2c(=O)n1-c1ccccc1)CCN(C(C)C)C3 | i | 0.828µM* | 0.2%[0.00184 µM] | -9.7% | 19.9%
Cc1cccc([C@@H]2[C@@H]3C(=O)N(Cc4ccccc4)C(=O)[C@@H]3[C@]3(CC(C)C)C(=O)N(c4cccc(F)c4)C(=O)N23)c1 | -29.1% | ? | 9.28µM* | -21.3% | -8.6%
COc1ccc(C(=O)N2CCN(c3ccccc3OC)CC2)cc1 | / | -33.7%[5.75 µM] | 11.2% | / | -4.0%
Cc1cccc(NC(=O)NCCN2C(=O)C3C4C=CC(C4)C3C2=O)c1 (centres undefined) | / | 11.7µM* | / | / | -6.8%
CN(CCC1CCOCC1)C(=O)C1CCC(=O)N(CCc2cccc(F)c2)C1 (centres undefined) | i | 14.7µM* | -6.5% | -17.3% | -2.1%
Cc1ccc([N+](=O)[O-])c(Oc2ncnc3c2oc2ccccc23)c1 | -12.0% | / | / | -8.2% | /
Cc1ccc(C(=O)COC(=O)COc2ccccc2[N+](=O)[O-])s1 | -10.6% | 12.4% | 4.9% | -4.4% | -15.9%
COc1ccc(CNc2nc(SCc3ccccc3Cl)nc3ccccc23)cc1 | -21.6% | / | / | ? | /
CN1C(=O)N(C)C(=O)C2(Cc3c(nc4ccccn4c3=O)N3CCC(Cc4ccccc4)CC32)C1=O (centres undefined) | / | -15.0% | ? | / | /
COc1ccc(CCN2C(=O)c3[nH]nc(-c4ccccc4O)c3C2c2ccccc2)cc1OC (centres undefined) | -20.4% | 8.28µM* | 9.28µM* | ? | 23.8%
COc1ccc2c(c1)c1c(c(=O)n(-c3ccccc3C)c(=O)n1C)n2C | -4.8% | / | / | 4.5% | /
Cc1ccc(Sc2ccc(NC(=O)CCl)cc2)cc1C | / | 0.828µM* | 1.47µM* | / | 0.0%
COc1cc([C@@H]2CC=C(C(=O)O)[C@H](c3ccccc3F)N2S(=O)(=O)c2ccc(C)cc2)cc(OC)c1OC | -5.7% | 10.4µM* | 10.4µM* | 2.1% | -1.7%
